In PubChem BioAssay (NCATS):
Inconclusive results are not listed. Calls of active or inactive are those of the source. Calls come from the whole dose curve; as a rule, active = well fitted cell-killing curve with a large enough effect; inconclusive = small, poorly fitted or top-dose-only effect, or effect the other way; inactive = no such curve, though single readings can be large or run the other way.

Experiment: Quantitative High-Throughput drug screen in 47 multiple myeloma cell lines against the NCATS MIPE library collection: Delta47_JCRB cell viability assay (AID 1918925; note: nearly all actives have a fitted effect of over 45% in size)
Conditions: Delta47 myeloma viability, CellTiter-Glo ATP, 48 h; series mostly up to 45.8 µM
In short: (§1)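 Approved and investigational drugs from MIPE 4.0 were added by pin tool to 500 cells per well. After 48 hours at 37C, ATP-based CellTiter-Glo luminescence indicated remaining viability.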
Potency is the fitted concentration of half-maximal effect.

SMILES | Potency
CCN(c1ccccc1)c1cc(NC)[n+](C)c(C)n1 | inactive
Cc1cc(Nc2nc(N[C@@H](C)c3ncc(F)cn3)ncc2Cl)n[nH]1 | inactive
O=C(NOC[C@H](O)CO)c1ccc(F)c(F)c1Nc1ccc(I)cc1F | 11.8 nM (active)
CC1(C)CNc2cc(NC(=O)c3cccnc3NCc3ccncc3)ccc21 | inactive
C[C@@H]1CN(Cc2ccc(F)cc2)[C@@H](C)CN1C(=O)c1cc2c(C(=O)C(=O)N(C)C)cn(C)c2cc1Cl | 9350 nM (active)
CC(C)(N)C(=O)N[C@H](COCc1ccccc1)C(=O)N1CCC2(CC1)CN(S(C)(=O)=O)c1ccccc12 | 7430 nM (active)
NC(=O)c1ccc(-c2nc(-c3ccc4c(c3)OCO4)c(-c3ccccn3)[nH]2)cc1 | inactive
COc1c(Cl)cc2c([nH]c3cnccc32)c1NC(=O)c1cccnc1C | 2960 nM (active)
C[C@H](NC(=O)Cc1cc(F)cc(F)c1)C(=O)N[C@@H]1C(=O)N(C)c2ccccc2-c2ccccc21 | 7430 nM (active)
CC(C)OC(=O)C1=CN(C(=O)c2ccc(F)c(F)c2)CC(C)(C)c2c1[nH]c1ccccc21 | inactive
COc1cccc2cc(-c3nc(C4CCC(C(=O)O)CC4)n4ncnc(N)c34)[nH]c12 (stereo not given) | 469 nM (active)
CN(C)c1ccc(C2Nc3ccc4ccccc4c3C3=C2C(=O)CC(C)(C)C3)cc1Br (stereo not given) | 2350 nM (active)
Cc1cc2c(F)c(Oc3ncnn4cc(OC[C@@H](C)O)c(C)c34)ccc2[nH]1 | 16600 nM (active)
CCn1c(-c2nonc2N)nc2cnc(Oc3cccc(NC(=O)c4ccc(OCCN5CCOCC5)cc4)c3)cc21 | 8330 nM (active)
Nc1cccc(S(=O)(=O)N2CCCN(S(=O)(=O)c3ccc4c(c3)OCCO4)CC2)c1 | 833 nM (active)

Experiment: Quantitative High-Throughput drug screen in 47 multiple myeloma cell lines against the NCATS MIPE library collection: EJM_DSMZ cell viability assay (AID 1918926; note: nearly all actives have a fitted effect of over 30% in size)
Conditions: EJM myeloma cell viability, CellTiter-Glo ATP, 48 h; series mostly up to 45.8 µM
In short: as §1

SMILES | Potency
CS(=O)(=O)c1ccc(C(=O)Nc2ccc(Cl)c(-c3ccccn3)c2)c(Cl)c1 | inactive
Cc1cc(Nc2nc(N[C@@H](C)c3ncc(F)cn3)ncc2Cl)n[nH]1 | 2640 nM (active)
O=C(NOC[C@H](O)CO)c1ccc(F)c(F)c1Nc1ccc(I)cc1F | inactive
CC1(C)CNc2cc(NC(=O)c3cccnc3NCc3ccncc3)ccc21 | 2640 nM (active)
Clc1ccc(Nc2nnc(Cc3ccncc3)c3ccccc23)cc1 | 18700 nM (active)
COc1cc(Oc2ccnc3cc(OC)c(OC)cc23)ccc1NC(=O)NC(C)c1nccs1 (stereo not given) | inactive
COc1c(Cl)cc2c([nH]c3cnccc32)c1NC(=O)c1cccnc1C | 3720 nM (active)
CCCS(=O)(=O)Nc1ccc(F)c(C(=O)c2c[nH]c3ncc(Cl)cc23)c1F | inactive
CC(C)OC(=O)C1=CN(C(=O)c2ccc(F)c(F)c2)CC(C)(C)c2c1[nH]c1ccccc21 | inactive
COc1cccc2cc(-c3nc(C4CCC(C(=O)O)CC4)n4ncnc(N)c34)[nH]c12 (stereo not given) | 187 nM (active)
